From the supplement of paper PMC5499739
Over roughly 16,000 sequences, “Z-score” has its median near -0.37; the highest 2% begin near 3.1. Only a selection was taken, and the highest values are over-represented in it overall.

These sequences were tested on RBM10 RRM1-ZnF-RRM2 (GST-tagged construct) (assay: RNAcompete 7-mer binding Z-score; higher = stronger binding preference).
Description: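 RNAcompete: 20 pmol GST-tagged RBM10 RNA-binding constructs were incubated with a designed RNA pool of about 241,000 sequences up to 41 nt (1.5 nmol) on glutathione beads for 30 min at 4 °C and washed. Bound RNAs were identified by microarray hybridisation. Each RNA 7-mer is scored by a one-sided Z-score of its enrichment, computed over probes that contain the 7-mer within longer pool sequences.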

Sequence | RNAcompete 7-mer binding Z-score
AAUGGCG | 2.02
CGAUAAU | -0.256
GAUCGCG | -0.0925
UAGGGUG | 4.51
GGAAAUC | 0.931
AGAUGGU | 1.63
UAGACGC | -0.333
AAGGAAA | 3.21
GACCGAU | -0.479
AAAGGUU | 3.09
ACUAUAU | -0.544
UCGAGUU | -0.482
CCAGGGU | 1.18
CUGCUCU | -0.923
UGGGAUA | 2.85
AGACCGG | -0.366
GCUUAAG | -0.439
CGAAGGA | 1.62
AGGCAGG | 1.77
GUGAGGC | 1.86
AUAUACC | -0.628
GUGGAGC | 2.47
ACCAGUC | -0.602

Sequence | RNAcompete 7-mer binding Z-score
CAUGGGG | 2.51
UCAACGC | -0.584
UCGUUCA | -0.508
CCGUUAA | -0.77
GGGGUUA | 3.07
ACGGGGG | 3.19
UGGGGUC | 2.62
CAGGGUU | 2.05
GUCCGCA | -0.672
AUGUGGC | 0.84
GCUGGGG | 2.46
GGAGGUG | 3.64
AAGUGGA | 3.2
UAAUAGG | 0.742
GUCUCCU | -0.694
CGGAUGG | 1.87
UAUCACG | -0.435
AUUCCCC | -0.613
GAUGGGA | 3.8
GGUUAGU | 1.6
GAGGAAU | 1.71
ACAGGGU | 3.11
CGUAAUC | -0.511

Sequence | RNAcompete 7-mer binding Z-score
AUGAGGG | 4.32
GCCAGCA | -0.205
CUGAUAA | -0.566
AUGAGGU | 1.83
AAAUGGG | 4.04
UACCUGC | -0.887
CUAAGGA | 0.286
CUUUAUA | -0.752
GACAAGC | -0.0233
AUGGGGU | 3.91
GGCCGCC | -0.683
CGGUGGA | 2.27
AGUCGCG | -0.0634
CAAGGAA | 1.77
CAGGGUG | 2.84
GUUAGGG | 3.65
CGCGAGG | 0.833
GGGUGGC | 2.45
GUAAGGG | 3.65
AGGGGUC | 1.76
ACGGUGG | 2.73
GAACGGU | 1.56
GUUGGGG | 3.69

Sequence | RNAcompete 7-mer binding Z-score
AAGGUGU | 2.26
CCCUCUU | -0.89
AUGGUGC | 0.789
CGGUUAG | 0.691
GGGGAUG | 3.68
GGUUGGG | 4.42
GGGAAUA | 3.15
AAUAGGC | 0.924
GCGUGAG | 1.01
GAAAGGU | 4.42
GUUGAGU | 0.57
GUGGGCA | 3.48
AGUGGGU | 3.35
UAGGUAA | 1.96
UCUAACC | -0.737
GAGGAGG | 2.99
GCGUGUG | 0.618
UGGAAGG | 3.68
AUGGAAA | 2.62
UUGGGUG | 3.43
GACCCCC | -0.551
GGAUUGG | 3.28
GGGUAGU | 3.17

Sequence | RNAcompete 7-mer binding Z-score
GGGCGGA | 3.09
GCGGGGA | 3.23
CCACUCG | -0.73
ACGUAUA | -0.198
UGGGGGA | 3.33
CGGGGAA | 2.76
AGGCCUG | -0.632
GCGGGUG | 2.75
CAGCGGG | 2.5
CGGGGGU | 3.06
ACAAUCG | -0.173
CCAUAGA | -0.464
CGACGUG | 0.25
GAAGGAU | 3.32
UCUCGGA | -0.329
CACUUCC | -0.868
GUGGUGG | 3.78
AAUAGAG | 0.742
UAGGUAG | 2.27
GGGGGGA | 2.69
AAGGCAA | 1.95
ACAGGGG | 3.19
AAGGUAU | 2.03

Sequence | RNAcompete 7-mer binding Z-score
CGAGGAU | 1.1
AGCAGGG | 3.39
GUGAAGG | 3.69
CGAGGGA | 3.11
GAUGGAG | 3.16
CGCAACU | -0.825
ACGAAUA | -0.238
AAGUUGC | -0.293
CGGAAAA | 0.854
UUCCGGG | 0.341
GUGUGGA | 2.7
GAAGGUU | 2.96
AAGGUGG | 4.32
GCUCUCA | -0.526
GAGUGGA | 3.07
AGAUAGG | 2.87
GGAUGGC | 2.46
AGUGUGG | 2.64
UAGCGAG | 0.694
CGCAAAC | -0.588
CAUGCUU | -0.861
AACAGUG | 0.654
AGCGGGC | 1.57

Sequence | RNAcompete 7-mer binding Z-score
UUUGAUG | -0.358
UGUAGAG | 0.978
UGAAAGG | 2.76
AAGCAGA | 0.672
ACGUGGG | 2.48
AUGGGAC | 2.47
UAUCUAC | -0.548
UCCUGUA | -0.795
AUCGGCG | 0.337
CAGGGAU | 2.41
ACUCACG | -0.708
GUGGGUC | 2.4
UACACCC | -0.77
ACAGUAA | 0.0677
CUGGGGU | 1.79
UCCUUAA | -0.715
GCCUACC | -0.726
AUAGAGA | 0.501
GGGGUGC | 2.58
AAGGAGA | 3.18
AAUGCGA | 0.286
CGGUAAG | 1.52
CAAAGGA | 1.34

Sequence | RNAcompete 7-mer binding Z-score
UGGUAGC | 1.01
CGAACGG | 1.41
UCGGAGU | 0.257
AUGACCC | -0.57
GAAGUGU | 1.09
AGCAAGU | -0.0343
GGCUUCA | -0.428
GUGUGGU | 1.87
GCAGGGC | 1.51
UUCCCUG | -0.737
CAAGGGG | 3.03
UAUGGAA | 1.22
UGUGGAG | 2.47
GCCAUCG | -0.646
AGGGUGA | 4.25
GCAGCCC | -0.497
ACGGGUA | 2.22
AGGCCUC | -0.828
CAGUCUU | -0.857
ACUAGGC | -0.235
AUGCUAU | -0.65
AGAGCGG | 1.46
GGGAUAA | 3.36
